# A number with no mark means an inactive call. Records with an inconclusive call do not appear. Activity calls are given as the source filed them. The call rests on the fitted dose curve; in most records, active means well fitted curve in the direction sought with a large enough effect; inconclusive means small, poorly fitted or top-dose-only effect, or another doubt; inactive means no such curve, though single readings can be large; an effect the other way counts as inactive or inconclusive.
# Test system: not listed separately
# Test: Inducers of the Endoplasmic Reticulum Stress Response (ERSR) in human glioma: Validation (AID 504836); further: 0% is about no effect
# Details: human glioma cells, ER stress response reporter; series mostly up to 38.3 µM; activation: at the top concentration
# How it was run: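 Stably transfected U87-MG human glioma cells carrying a GRP78-based luminescent sensor were seeded at 1000 cells/well, pin-dosed with compounds and incubated 16 h. Luciferase reagent was then added, and end-point luminescence was read after 10 min at room temperature.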
row,SMILES,activation [%]
1,CCN(Cc1ccncc1)C(=O)C(CO)c1ccccc1 (configuration not stated),5.03
2,CC(CCc1ccc(O)cc1)NCCc1ccc(O)c(O)c1 (configuration not stated),2.75
3,CNCCC=C1c2ccccc2CCc2ccccc21,-7.33
4,NC(N)=Nc1nc(CSCC/C(N)=N/S(N)(=O)=O)cs1,-2.47
5,CCOC(=O)c1cnc2c(cnn2CC)c1NN=C(C)C,-1.91
6,NC(=O)N1c2ccccc2C=Cc2ccccc21,-4.4
7,CCCCCCCCCCCCCCCC(=O)NCCO,-1.91
8,CN(C)CCOC(=O)COc1ccc(Cl)cc1,0.5
9,Cc1ccc(Cl)c(Nc2ccccc2C(=O)O)c1Cl,3.82
10,COc1ccc2cc([C@H](C)C(=O)O)ccc2c1,-4.06
11,Nc1ccn([C@@H]2O[C@H](CO)[C@@H](O)C2O)c(=O)n1 (some centres not stated),-4.08
12,FC(F)(F)c1ccccc1-n1ccnc1,-5.84
13,CN1C(C(=O)Nc2ccccn2)=C(O)c2ccccc2S1(=O)=O,-0.518
14,O=C1NCC2(CCN(CCc3ccccc3)CC2)O1,-1.8
15,CC(=O)OCC(=O)[C@@]1(O)CC[C@H]2[C@@H]3CCC4=CC(=O)CC[C@]4(C)[C@H]3C(=O)C[C@@]21C,1.53
16,Clc1cccc(Cl)c1NC1=NCCN1,-1.88
17,CC[N+](CC)(CC)CCOc1cccc(OCC[N+](CC)(CC)CC)c1OCC[N+](CC)(CC)CC,-5.57
18,CCN1CCCC1CNC(=O)c1cc(S(=O)(=O)CC)c(N)cc1OC (configuration not stated),-3.25
19,CCCCCCCC/C=C\CCCCCCCC(=O)NCc1ccc(O)c(OC)c1,0.188
20,NCCCNCCSP(=O)(O)O,1.55
21,COc1ccc2[nH]cc(CCNC(C)=O)c2c1,-3.55

# Target: Ubiquitin carboxyl-terminal hydrolase 1 (Homo sapiens) (UniProt O94782)
# Sequence (O94782 whole entry, looked up): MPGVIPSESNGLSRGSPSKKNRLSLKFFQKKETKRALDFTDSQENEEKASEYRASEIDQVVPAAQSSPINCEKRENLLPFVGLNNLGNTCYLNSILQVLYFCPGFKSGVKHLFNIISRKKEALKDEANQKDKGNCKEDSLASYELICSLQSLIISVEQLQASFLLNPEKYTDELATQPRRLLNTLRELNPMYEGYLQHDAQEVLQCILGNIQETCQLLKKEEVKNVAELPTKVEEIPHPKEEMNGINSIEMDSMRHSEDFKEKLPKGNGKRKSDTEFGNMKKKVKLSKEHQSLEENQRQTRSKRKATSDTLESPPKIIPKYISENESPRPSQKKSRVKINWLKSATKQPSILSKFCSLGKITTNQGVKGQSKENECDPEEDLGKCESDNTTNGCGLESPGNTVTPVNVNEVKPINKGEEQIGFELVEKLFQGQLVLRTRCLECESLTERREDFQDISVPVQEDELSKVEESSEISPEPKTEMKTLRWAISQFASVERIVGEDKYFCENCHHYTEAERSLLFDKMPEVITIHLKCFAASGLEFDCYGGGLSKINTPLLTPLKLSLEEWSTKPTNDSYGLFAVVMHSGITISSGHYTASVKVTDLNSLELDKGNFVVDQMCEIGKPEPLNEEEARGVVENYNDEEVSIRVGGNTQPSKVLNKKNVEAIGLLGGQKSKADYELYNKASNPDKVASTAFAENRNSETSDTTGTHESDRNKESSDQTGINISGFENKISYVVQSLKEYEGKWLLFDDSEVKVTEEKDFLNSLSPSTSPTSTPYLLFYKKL
# Test: Inhibitors of USP1/UAF1: Pilot qHTS (AID 504865); further: nearly all actives have a fitted effect of over 35% in size; further: potency means the concentration at half of the fitted maximal effect;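 on activity change, negative = inhibition: rhodamine fluorescence freed from ubiquitin-rhodamine substrate followed over time; top concentration of the series differs between compounds; on the % scale 0 is the no-effect control and ±100 the full control effect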
# Details: purified USP1/UAF1, Ub-rhodamine cleavage fluorescence; series mostly up to 114 µM; activity change, negative = inhibition: at the top concentration
# How it was run: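 Enzyme-free wells gave the negative control, while test wells held 1nM USP1/UAF1 preincubated with compound for 15 min at room temperature. Ub-Rho at 150nM final started the reaction, and fluorescence at 480/540 nm was recorded kinetically.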
SMILES,Potency,"activity change, negative = inhibition [%]"
Cc1cc(=O)n(-c2ccccc2)n1C,inactive,
Cc1cc(C(C#N)c2ccc(Cl)cc2)c(Cl)cc1NC(=O)c1cc(I)cc(I)c1O (configuration not stated),50.1 µM (active),
O=C1OC(c2ccc(O)c(S(=O)(=O)O)c2)(c2ccc(O)c(S(=O)(=O)O)c2)c2c(Br)c(Br)c(Br)c(Br)c21,50.1 µM (active),
CCC1(CC)C(=O)C=CNC1=O,inactive,
COP(=S)(OC)SCN1C(=O)c2ccccc2C1=O,,-6.72
CC[N+](CC)(CC)CCOc1cccc(OCC[N+](CC)(CC)CC)c1OCC[N+](CC)(CC)CC,inactive,
CCC1(c2ccccc2)C(=O)N(COC)C(=O)N(COC)C1=O,,-2.67
CC(C)(C)c1ccc(O)cc1,,-6
COc1cc(OC)c(OC)cc1C=O,,-8.77
FC1(F)C(F)(F)C(F)(F)C2(F)C(F)(F)C(F)(F)C(F)(F)C(F)(F)C2(F)C1(F)F (configuration not stated),79.4 µM (active),
CCOC(=O)CC(SP(=S)(OC)OC)C(=O)OCC (configuration not stated),,-8.82
